The values that follow come from PubChem BioAssay (NCI).

Structures are written as SMILES. The panel holds about 83,000 compounds, 20% with a hit somewhere; the sample as a whole holds those more often.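 Assay: single dose, 48 h. Readout: percent growth (0 = no net growth; negative = cell death). Active: <10.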 Unmarked numbers belong to inactive results. Active and inactive are the calls of the source.

Common to all, as to experiment: NCI-60 one-dose screen, 48 h (100 = growth as untreated, 0 = no growth, -100 = all killed)
Holding throughout (conditions): 10 µM unless noted

The subject of assay [1] is NCI-H23 lung.
For assay [2], the system named is NCI-H322M lung.
The test system of assay [3] is HOP-62 NSCLC.
The subject of assay [4] is NCI-H460 lung.
In assay [5] the test system is HOP-92 NSCLC.
For assay [6], the system named is A549/ATCC NSCLC.
In assay [7] the test system is 786-0 renal.
For assay [8], the system named is COLO 205 colon.
Assay [9] relates to DU-145 prostate.
The subject of assay [10] is K-562 leukemia.
For assay [11], the system named is MALME-3M melanoma.
For assay [12], the system named is MDA-MB-231 breast.
Assay [13] concerns RXF 393 renal.
The test system of assay [14] is SF-268 CNS.
In assay [15] the test system is SF-295 CNS.
Assay [16] has as its system SF-539 CNS.
Assay [17] relates to UACC-257 melanoma.
For assay [18], the system named is M14 melanoma.
Assay [19] relates to HCT-15 colon.
Assay [20] concerns NCI-H522 lung.

Turning to `O=S1(=O)N(Cc2ccccc2)[C@@H](Cc2ccccc2)C2O[C@H]2[C@H](Cc2ccccc2)N1Cc1ccccc1` (some centres not stated), the growth in [1] is 37.6%; in assay [2], 84.9%; in assay [3], 53.6%; in assay [4], 9.31% (active); in assay [5] it was 114%; in assay [6], 44.1%. Further, the growth in assay [7] is 40.6%; in assay [8], 61.8%; in [9] it was 34.3%; in [10], 23.4%; in assay [11] it was 67.8%; in assay [12] it was 24.2%. For the same compound, the growth in assay [13] was 45.2%; in [14] it was 57.8%; in assay [15] it was 38%; in assay [16], 38.6%; in assay [17] it was 39.1%; in assay [18] it was 72.6%. The growth in assay [19] was 26.1%.

On to `C#CCn1cc(C=C2C(=O)NC(=O)NC2=O)c2cc(Cl)ccc21`, for which the growth in assay [1] is 90.5%; in assay [2], 87.6%; in assay [3], 95.5%; in assay [4], 63.1%; in assay [5], 88.7%; in assay [6], 96.1%. The growth in assay [7] is 106%; in [8], 123%; in [9] it was 87.6%; in [10], 82.6%; in assay [11], 98.4%; in assay [12], 86.2%. Further, the growth in [13] was 72.3%; in assay [14], 81.1%; in [15] it was 92.6%; in [16], 82.5%; in assay [17], 94.6%; in assay [18], 85.1%. Also, the growth in assay [19] is 82.8%.

For `CCOc1ccc(Nc2ccnc3cc(Cl)ccc23)cc1`, the growth in assay [1] is -3.27% (active); in assay [2], -0.617% (active); in [3], 24.5%; in [4] it was 5.71% (active); in assay [5], -25% (active); in [20], -35.4% (active). Moreover, the growth was 19.1% in assay [7]; -91.1% (active) in assay [8]; 9.05% (active) in assay [10]; -25.2% (active) in [11]; -31.6% (active) in assay [12]; 3.65% (active) in assay [13]. In addition, the growth is 22.7% in [14]; -53% (active) in assay [15]; 24.4% in [16]; -33.6% (active) in [17]; 14.7% in assay [18]; 17.2% in assay [19].

As to `CCOc1ccc2nc(C)cc(Nc3ccc(Br)cc3)c2c1`, the growth in assay [1] was 95.8%; in [2] it was 93.9%; in [3], 109%; in assay [4] it was 101%; in assay [5], 105%; in assay [6], 95.2%. The growth in assay [7] is 108%; in [8] it was 95.9%; in assay [9], 110%; in [10], 87.6%; in assay [12], 109%; in assay [13], 110%. The growth in [14] is 108%; in assay [15], 110%; in assay [16], 103%; in assay [17] it was 103%; in assay [18], 121%; in assay [19], 82.2%.

For the compound `COc1ccc(CSc2nnc(SCC(=O)Nc3ccc(Cl)cc3)s2)cc1`, the growth in [1] was 80.5%; in assay [2], 65.4%; in assay [3], 89%; in assay [4] it was 37.6%; in [5], 78%; in assay [6] it was 62.4%. Further, the growth in assay [7] is 68.7%; in assay [8], 56.1%; in assay [9], 65.2%; in [10], 15.6%; in [11] it was 121%; in [12], 72.1%. The growth in assay [13] is 104%; in assay [14], 70.5%; in assay [15] it was -12.6% (active); in assay [16], 86.6%; in assay [17], 99%; in assay [18], 39.9%. Also, the growth in assay [19] was 48.1%.

Regarding `COc1cc(C2C3=C(COC3=O)N(CCO)c3cc4c(cc32)OCCO4)cc(OC)c1O` (configuration not stated), the growth was 35.8% in assay [1]; 51.6% in assay [2]; 32.9% in assay [3]; -3.84% (active) in assay [4]; 85.3% in assay [5]; 52.8% in assay [6]. The growth is 19.8% in assay [7]; 18.2% in [8]; -8.77% (active) in assay [9]; 12.5% in assay [10]; 64.7% in assay [11]; 27.7% in assay [12]. The growth in [13] was -45.7% (active); in [14] it was 46%; in [15], 2.74% (active); in assay [16] it was -31.2% (active); in assay [17], 46.2%; in assay [18], -22.4% (active). In [19], the growth was 49.4%.
